# According to PubChem BioAssay (Tox21):
# Results filed as inconclusive are left out. A number with no mark means an inactive call. Active and inactive are the calls of the source. Calls follow the shape of the dose curve; as a rule, active = well fitted inhibition curve with a large enough effect in the repeat runs; inconclusive = weak or mixed curves; inactive = flat fitted curve, though single readings scatter.
# Target: Luciferin 4-monooxygenase (Photinus pyralis) (UniProt P08659)
# Assay: qHTS assay to identify small molecule inhibitors of firefly luciferase (AID 1224835); also: nearly all actives have a fitted effect of over 25% in size
# Conditions: purified P. pyralis luciferase, luminescence inhibition; series mostly up to 115 µM; activity change, negative = inhibition: at the top concentration
# From the text: U.S. Tox21 Program National Center for Advancing Translational Sciences [NCATS] NIH Chemical Genomics Center [NCGC] U.S. Environmental Protection Agency [EPA] National Institutes of Environmental Health Sciences [NIEHS] National Toxicology Program [NTP] U.S. Food and Drug Administration [FDA] Tox21 Assay Overview: Firefly (Photinus pyralis) luciferase is one of the most commonly used transcriptional reporters. Firefly luciferase reporter-gene assays are generally considered one of the most sensitive assay types (Wood, 1995; Wood, 1998). However, it was initially observed, in 1991, by Thompson et al., that compounds that resemble the substrates of firefly luciferase (FLuc) can act as competitive inhibitors of the enzyme, and that these compounds, upon interaction with luciferase in the cell, can actually stabilize the protein and increase its half-life. Previous profiling work by other groups to determine the prevalence of compounds that affect FLuc enzymatic activity (PubChem AID 411) identified that ~3% of the MLSMR library (then at ~72K) inhibited FLuc. […] Thus the Tox21 10K library is profiled for activity against FLuc using a biochemical assay of purified FLuc and KM concentrations of FLuc substrates (D-luciferin and ATP).
# These assay plates were then treated with 23nL of compound or DMSO using a Kalypsys pin tool, which allows for delivery of a 6-point interplate titration of each compound to the assay plate (quantitative HTS.) 1 uL of firefly luciferase mix (containing 50 mM Tris acetate, pH 7.6, 0.04 uM P. pyralis luciferase, 0.01% Tween, 0.05% BSA and dH2O) was then delivered by FRD to each well. Luciferase activity was then measured using a ViewLux CCD imager.
# % is scaled to controls: 0 for no effect and ±100 for the full control effect; potency is read from the fitted curve at half-maximal effect.
# Luciferin 4-monooxygenase (Photinus pyralis), sequence (P08659 whole entry, looked up): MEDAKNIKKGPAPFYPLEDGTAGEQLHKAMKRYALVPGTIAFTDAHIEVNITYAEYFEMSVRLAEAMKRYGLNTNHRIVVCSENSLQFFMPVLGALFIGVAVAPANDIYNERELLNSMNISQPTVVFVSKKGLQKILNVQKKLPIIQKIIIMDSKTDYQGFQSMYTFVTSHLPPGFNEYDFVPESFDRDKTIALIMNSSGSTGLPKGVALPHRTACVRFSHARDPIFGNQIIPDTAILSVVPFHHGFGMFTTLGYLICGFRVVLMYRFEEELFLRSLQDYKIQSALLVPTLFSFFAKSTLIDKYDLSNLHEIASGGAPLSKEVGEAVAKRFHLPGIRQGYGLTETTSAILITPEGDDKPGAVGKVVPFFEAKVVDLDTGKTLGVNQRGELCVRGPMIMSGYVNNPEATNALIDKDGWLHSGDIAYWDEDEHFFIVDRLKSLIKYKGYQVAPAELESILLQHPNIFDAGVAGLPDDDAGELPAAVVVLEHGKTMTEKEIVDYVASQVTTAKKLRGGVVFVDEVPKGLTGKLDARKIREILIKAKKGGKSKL
Structure (SMILES),"activity change, negative = inhibition",Potency
C=CCCCCCCCCCCCC,0.265%,–
CN1CCN(CC(=O)N2c3ccccc3C(=O)Nc3cccnc32)CC1,1.23% [at 10.5 µM],–
CCC(C)(CCC(C)C)C(=O)O (stereo not given),0.826%,–
Brc1ccc(-c2ccccc2)cc1,–,35.5 µM (active)
Cc1ccccc1OCC(O)CO (stereo not given),2.17% [at 52.9 µM],–
COc1ccc2c(c1OC)C(=O)O[C@@H]2[C@H]1c2c(cc3c(c2OC)OCO3)CCN1C,2.15% [at 52.9 µM],–
CCCCCOC(=O)CCC,-8.11%,–
COC(=O)C1CC(=O)C(C(=O)OC)CC1=O (stereo not given),0.09% [at 10.5 µM],–
CCCN1C[C@H](CSC)C[C@@H]2c3cccc4[nH]cc(c34)C[C@H]21,8.15% [at 52.9 µM],–
CC1(CO)CN(c2ccccc2)NC1=O (stereo not given),-2.11%,–
CC(C)(C)c1nnc(NS(=O)(=O)c2ccc(N)cc2)s1,-0.609% [at 52.9 µM],–
CC(=O)/C=C/C1C(C)=CCC(C)C1(C)C (stereo not given),1.87%,–
CCC(C=O)CC,1.17%,–
CNC(=O)[C@H]1O[C@@H](n2cnc3c(NCc4cc(Cl)ccc4OCc4cc(C)no4)ncnc32)[C@H](O)[C@@H]1N,3.07%,–
CCCCCCOC(=O)CC,10.1%,–
CCCCCCCCSCC,0.162%,–
O=C(OCc1ccccc1)C(=O)OCc1ccccc1,5%,–
CC(=O)N[C@@H](CCC(=O)O)C(=O)O,2.49% [at 52.9 µM],–
O=C(CCNNC(=O)c1ccncc1)NCc1ccccc1,-0.0018% [at 52.9 µM],–
CN(C)CCOCCO,1.94%,–

Structure (SMILES),"activity change, negative = inhibition",Potency
CC(CN)CC(C)(C)CCN (stereo not given),10.5% [at 300 µM],–
Cc1cccc(C)c1NC(=O)c1ccccc1C(=O)O,1.54% [at 52.9 µM],–
C=C1CC/C=C(\C)CC[C@@H]2[C@@H]1CC2(C)C,0.684%,–
CC1=CCC(C(C)C)=CC1,4.22%,–
NS(=O)(=O)c1cc2c(cc1Cl)CN(C1CCCCC1)C2=O,-6.84% [at 52.9 µM],–
COCCOCCOCCOCCOCCO,5.16%,–
CCO[Si](CCCS)(OCC)OCC,1.15%,–
CCCOC(=O)C(C)O (stereo not given),-6.24%,–
CC[C@H](C)C(=O)O[C@H]1C[C@H](O)C=C2C=C[C@H](C)[C@H](CC[C@@H](O)C[C@@H](O)CC(=O)O)[C@H]21,-0.806%,–
CCCC/C=C/C=C\C=O,0.626%,–
CCOC(=O)CC(=O)c1ccccc1,-11.3%,–
COCCOCCOCCOCCO,-1.96%,–
CCCCCCN,1.75%,–
CCCCC(CC)COCCO (stereo not given),0.696%,–
C=C(C)C(=O)OCC(C)(C)COC(=O)C(=C)C,2.41%,–
CC(C)=O,-1.65%,–
CCCCCCCCC(=O)Cl,-2.18%,–
CC(=O)c1sc(C)nc1C,-0.693%,–
CC(C)(C)OC(=O)c1ccc(O)cc1,–,39.9 µM (active)
COc1cc(NS(=O)(=O)c2ccc(N)cc2)nc(OC)n1,-6.01% [at 52.9 µM],–
